# Reference: PubChem BioAssay (NCI)
# The panel holds about 79,000 compounds, 15% with a hit somewhere; the sample as a whole holds those more often. The source made the active and inactive calls. Cut-off read from the data, not from the text of the source: active = growth inhibition above about 70%; inactive = the rest.
# Experiment: NCI Yeast Anticancer Drug Screen. Data for the bub3 strain (AID 167)
# Conditions: S. cerevisiae bub3 mutant strain, at 50.0 µM, stronger effect = higher value
# Outline: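 Compounds were applied to a genetically altered yeast strain carrying a cell-cycle control defect. Growth inhibition was scored against vehicle-treated controls.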
row,Compound,growth inhibition
1,CCOC(=O)NC(Nc1cccc(F)c1)(C(F)(F)F)C(F)(F)F,-12.3% (inactive)
2,N#C/C(=C\c1ccccc1[N+](=O)[O-])C(=O)O,-19% (inactive)
3,Cc1cc(C)c(NS(=O)(=O)c2ccc(Cl)cc2)cc1C,87.6% (active)
4,O=C1c2cc3ccccc3cc2NC(O)c2cccn21 (stereo not given),13.4% (inactive)
5,C/C=C(\CC)C(C#N)(CCC)C(=O)OCC (stereo not given),-33.1% (inactive)
6,CCN(CC)CC(C)(C)C(=O)/C=C/c1ccc(OC)cc1,0.05% (inactive)
7,CC1(C)Nc2cc3c(cc2-n2cccc21)oc1ccccc13,30.4% (inactive)
8,C=CCOc1cc(=O)[nH]c2ccccc12,-0.45% (inactive)
9,c1ccc2oc(-c3ccc4c(c3)OCO4)nc2c1,-2.75% (inactive)
10,CC1(C)OC[C@@H](O)[C@H](C#N)CO1,-0.95% (inactive)
11,O=c1ccn(C2OC(C(O)CO)C(O)C2O)c(=O)[nH]1 (stereo not given),-8.15% (inactive)
12,Brc1ccccc1N=Nc1ccccc1Br,-8.5% (inactive)
13,CC(=O)c1cccc(NC(=O)Nc2cccc3ccccc23)c1,15.7% (inactive)
14,CNc1n[nH]c(-c2ccccc2)n1,1.15% (inactive)
15,COc1ccc(OC)c(NC(=O)OCc2ccc3c(c2)OCO3)c1,26.9% (inactive)
16,NC(N)=NC(N)=Nc1cnccn1,-10.5% (inactive)
17,CC1(C)OC2COC(CNCC3OCC4OC(C)(C)OC34)C2O1 (stereo not given),-14.8% (inactive)
18,CCOC(=O)C(Nc1cccc2ccccc12)C(=O)OCC,46.2% (inactive)
19,CCCCN(CCCC)C(=O)C(=O)C(C)C(=O)CC (stereo not given),12.3% (inactive)
20,COC1=CC(=O)N(C)C(O)C1(C#N)OC1OC(CO)C(O)C(O)C1O (stereo not given),-17.9% (inactive)

row,Compound,growth inhibition
1,CC1=CC[C@@H](Br)C(C)(C)[C@]12CC[C@]1(C)O[C@@H]1C2,-23.6% (inactive)
2,Cn1c(=O)c2c(nc3sc4nc5ccccc5nc4n32)n(C)c1=O,-30.4% (inactive)
3,CC(C)/C(Cl)=N/OC(=O)Nc1ccc(Cl)c(Cl)c1,88.9% (active)
4,O=C(C=C(C(F)(F)F)C(F)(F)F)/C=C/c1ccccc1,99.3% (active)
5,C/C=C(\C(=C\C)c1ccc(OC(=O)c2ccccc2)c(C2CCCCC2)c1)c1ccc(O)c(C2CCCCC2)c1,2.95% (inactive)
6,NC(=O)c1ccccc1OC(=O)Nc1ccccc1,22.1% (inactive)
7,CCOC(=O)NN(C/C(Cl)=C/Cl)C/C(Cl)=C/Cl,7.35% (inactive)
8,CN(C)C(=S)/N=c1\ssc(=S)n1C1CCCCC1,25.7% (inactive)
9,Cc1cc2c(cc1[N+](=O)[O-])OCCO2,-3.25% (inactive)
10,O=C(/C=C/c1ccccc1)NCCC1(O)C(=O)Nc2ccccc21 (stereo not given),-10.5% (inactive)
11,CCCCCCC1OCC(CC)(CC)CO1,-15.6% (inactive)
12,CC(=O)Nc1ccc(Cc2ccc(O)cc2)cc1,-3.55% (inactive)
13,Clc1ccc(C(CI)c2ccccc2Cl)cc1 (stereo not given),27.9% (inactive)
14,C=CCCC(=O)OC(C)(C)C,6.1% (inactive)
15,C[N+]1=CN(c2ccc(Cl)cc2)Cc2cc(Cl)ccc21,40.1% (inactive)
16,CCCCC(CC)CCC(O)CC(C)C (stereo not given),13.8% (inactive)
17,O=C1CCCC(=O)N1CCCO,-6.4% (inactive)
18,O=C1CCCCc2cccc(O)c21,2.4% (inactive)
19,COc1ccc2c(c1)C1(C)CCCC(C)(C(N)=O)C1CC2 (stereo not given),-12.2% (inactive)
20,Cc1cn(C2CC(C)N(CCO)O2)c(=O)[nH]c1=O (stereo not given),-14.9% (inactive)
